# Several values for one entry are separate records, joined by “and”; a condition that tells them apart may be missing. Identical values can stand only once. Inconclusive results are not listed. A call without a number means that no potency is given here. Values without a mark were called inactive. Activity calls are given as the source filed them. Calls follow the shape of the dose curve; as a rule, active = well fitted inhibition curve with a large enough effect; inconclusive = small, poorly fitted or top-dose-only effect; inactive = flat fitted curve, though single readings scatter.
# Columns and labels:
# CRL-7250 = normal cell line; test: Cytotoxic Profiling of Annotated Libraries Using Quantitative High-Throughput Screening (AID 1296008); details: Five cell lines viability, CellTiter-Glo ATP luminescence, 48-72 h; max response: hits give low values
# Outline: (§1)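 Cells exposed to compounds for 48 or 72 hr at 37 degrees Celsius. Viability read as ATP-coupled luminescence with CellTiter-Glo after 10 min at room temperature.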
# HEK293 = test: as above; details: Five cell lines viability, CellTiter-Glo ATP luminescence, 48-72 h; max response: hits give low values
# Outline: as §1
# HaCat = test: as above; details: Five cell lines viability, CellTiter-Glo ATP luminescence, 48-72 h; max response: hits give low values
# Outline: as §1
# FAB9 = test: qHTS profiling for inhibitors of Plasmodium falciparum proliferation (AID 504749); details: P. falciparum in erythrocytes, SYBR Green DNA, 72 h; series mostly up to 28.7 µM
# Outline: (§2)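 Each compound contacts P. falciparum-infected red blood cells for 72 h at 37 C; lysis buffer (Tris, EDTA, saponin, Triton X, SYBR Green I) is added and fluorescence measured next morning; values normalized to controls.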
# GB4 = test: as above; details: P. falciparum in erythrocytes, SYBR Green DNA, 72 h; series mostly up to 28.7 µM
# Outline: as §2
# HB3 = test: as above; details: P. falciparum in erythrocytes, SYBR Green DNA, 72 h; series mostly up to 28.7 µM
# Outline: as §2
# ICS = test: as above; details: P. falciparum in erythrocytes, SYBR Green DNA, 72 h; series mostly up to 28.7 µM
# Outline: as §2
# JCK = test: as above; details: P. falciparum in erythrocytes, SYBR Green DNA, 72 h; series mostly up to 28.7 µM
# Outline: as §2
# N140 = test: as above; details: P. falciparum in erythrocytes, SYBR Green DNA, 72 h; series mostly up to 28.7 µM
# Outline: as §2
# P93_24 = test: as above; details: P. falciparum in erythrocytes, SYBR Green DNA, 72 h; series mostly up to 28.7 µM
# Outline: as §2
# P94_40 = test: as above; details: P. falciparum in erythrocytes, SYBR Green DNA, 72 h; series mostly up to 28.7 µM
# Outline: as §2
# PAD = test: as above; details: P. falciparum in erythrocytes, SYBR Green DNA, 72 h; series mostly up to 28.7 µM
# Outline: as §2
# PC15 = test: as above; details: P. falciparum in erythrocytes, SYBR Green DNA, 72 h; series mostly up to 28.7 µM
# Outline: as §2
# PC26 = test: as above; details: P. falciparum in erythrocytes, SYBR Green DNA, 72 h; series mostly up to 28.7 µM
# Outline: as §2
# PC49 = test: as above; details: P. falciparum in erythrocytes, SYBR Green DNA, 72 h; series mostly up to 28.7 µM
# Outline: as §2
# SC27B = test: as above; details: P. falciparum in erythrocytes, SYBR Green DNA, 72 h; series mostly up to 28.7 µM
# Outline: as §2
# TAB109 = test: as above; details: P. falciparum in erythrocytes, SYBR Green DNA, 72 h; series mostly up to 28.7 µM
# Outline: as §2
# TAB113 = test: as above; details: P. falciparum in erythrocytes, SYBR Green DNA, 72 h; series mostly up to 28.7 µM
# Outline: as §2
# TAB165 = test: as above; details: P. falciparum in erythrocytes, SYBR Green DNA, 72 h; series mostly up to 28.7 µM
# Outline: as §2
# W2 = test: as above; details: P. falciparum in erythrocytes, SYBR Green DNA, 72 h; series mostly up to 28.7 µM
# Outline: as §2
# Also: nearly all actives have a fitted effect of over 60% in size.
# Potency is read from the fitted curve at half-maximal effect.
smiles,measurement,setting,value
CN(C)CC[C@@H](c1ccc(Cl)cc1)c1ccccn1,max response,CRL-7250,4.72%
same,max response,HEK293,-2.7%
same,max response,HaCat,0.999%
COc1ccc(Cl)cc1C(=O)NCCc1ccc(S(=O)(=O)NC(=O)NC2CCCCC2)cc1,Potency,FAB9,inactive
same,Potency,GB4,inactive
same,Potency,HB3,inactive
same,Potency,ICS,inactive
same,Potency,JCK,inactive
same,Potency,N140,inactive
same,Potency,P93_24,inactive
same,Potency,P94_40,inactive
same,Potency,PAD,inactive
same,Potency,PC15,inactive
same,Potency,PC26,inactive
same,Potency,PC49,inactive
same,Potency,SC27B,inactive
same,Potency,TAB109,inactive
same,Potency,TAB113,inactive
same,Potency,TAB165,inactive
same,max response,CRL-7250,-1.35% and -10.9%
same,max response,HEK293,-12.8%
same,outcome,HEK293,inactive
same,max response,HaCat,2.84% and -12.6%
C[C@]12CC[C@@H]3c4ccc(O)cc4CC[C@H]3[C@@H]1CC[C@@H]2OC(=O)CCC1CCCC1,max response,CRL-7250,-19.6%
same,outcome,CRL-7250,inactive
same,max response,HEK293,-8.4%
same,outcome,HaCat,inactive
O=C(CCCN1CCN(c2ccccn2)CC1)c1ccc(F)cc1,Potency,FAB9,inactive
same,Potency,GB4,inactive
same,Potency,HB3,inactive
same,Potency,ICS,inactive
same,Potency,JCK,inactive
same,Potency,N140,inactive
same,Potency,P93_24,inactive
same,Potency,P94_40,inactive
same,Potency,PAD,inactive
same,Potency,PC15,inactive
same,Potency,PC26,inactive
same,Potency,PC49,inactive
same,Potency,SC27B,inactive
same,Potency,TAB109,inactive
same,Potency,TAB113,inactive
same,Potency,TAB165,inactive
same,Potency,W2,inactive
same,max response,CRL-7250,-29%
same,outcome,CRL-7250,inactive
same,max response,HEK293,-14.9%
same,max response,HaCat,-5.51% and 4.13%
CN1CCOC(c2ccccc2)c2ccccc2C1 (centres undefined),max response,CRL-7250,2.8%
same,outcome,CRL-7250,inactive
same,max response,HEK293,-2.69%
same,outcome,HEK293,inactive
same,max response,HaCat,-15.1% and -5.19%
CC(C)(O)c1ccccc1CC[C@@H](SCC1(CC(=O)O)CC1)c1cccc(/C=C/c2ccc3ccc(Cl)cc3n2)c1,max response,CRL-7250,-23.3%
same,max response,HEK293,4.81%
same,outcome,HaCat,inactive
CCN(CC)CCOC(=O)C1(C2CCCCC2)CCCCC1,outcome,CRL-7250,inactive
same,max response,HEK293,-0.793%
same,outcome,HaCat,inactive
CCOc1ccc2ccccc2c1C(=O)N[C@@H]1C(=O)N2[C@@H]1SC(C)(C)[C@@H]2C(=O)O,Potency,FAB9,inactive
same,Potency,GB4,inactive
same,Potency,HB3,inactive
same,Potency,ICS,inactive
same,Potency,JCK,inactive
same,Potency,N140,inactive
same,Potency,P93_24,inactive
same,Potency,P94_40,inactive
same,Potency,PAD,inactive
same,Potency,PC15,inactive
same,Potency,PC26,inactive
same,Potency,PC49,inactive
same,Potency,SC27B,inactive
same,Potency,TAB109,inactive
same,Potency,TAB113,inactive
same,Potency,TAB165,inactive
same,outcome,CRL-7250,inactive
same,max response,HEK293,0.937%
same,outcome,HEK293,inactive
same,max response,HaCat,4.96%
same,outcome,HaCat,inactive
CCN(CC)CCNC(=O)c1cc(Cl)c(N)cc1OC,Potency,FAB9,inactive
same,Potency,GB4,inactive
same,Potency,HB3,inactive
same,Potency,ICS,inactive
same,Potency,JCK,inactive
same,Potency,N140,inactive
same,Potency,P93_24,inactive
same,Potency,P94_40,inactive
same,Potency,PAD,inactive
same,Potency,PC15,inactive
same,Potency,PC26,inactive
same,Potency,PC49,inactive
same,Potency,SC27B,inactive
same,Potency,TAB109,inactive
same,Potency,TAB113,inactive
same,Potency,TAB165,inactive
same,Potency,W2,inactive
same,max response,CRL-7250,0.565%
same,max response,HEK293,-1.38%
same,outcome,HEK293,inactive
same,max response,HaCat,1.24%
same,outcome,HaCat,inactive
N[C@@H](CSSC[C@H](N)C(=O)O)C(=O)O,outcome,CRL-7250,inactive
same,outcome,HEK293,inactive
same,outcome,HaCat,inactive
CS(=O)(=O)c1ccc([C@@H](O)[C@@H](CF)NC(=O)C(Cl)Cl)cc1,max response,CRL-7250,-8.92%
same,outcome,CRL-7250,inactive
same,Potency,HEK293,2.99 µM (active)
same,max response,HaCat,3.4%
same,outcome,HaCat,inactive
CCOc1nc2cccc(C(=O)O)c2n1Cc1ccc(-c2ccccc2-c2nn[nH]n2)cc1,Potency,FAB9,inactive
same,Potency,GB4,inactive
same,Potency,HB3,inactive
same,Potency,JCK,inactive
same,Potency,P93_24,inactive
same,Potency,PAD,inactive
same,Potency,PC15,inactive
same,Potency,PC49,inactive
same,Potency,SC27B,11.2 µM (active)
same,Potency,TAB109,inactive
same,max response,CRL-7250,-0.772%
same,outcome,CRL-7250,inactive
same,max response,HEK293,-7.13% and 4.6%
same,max response,HaCat,-22.9% and -2.42%
CCCCc1ncc(/C=C(\Cc2cccs2)C(=O)O)n1Cc1ccc(C(=O)O)cc1,Potency,FAB9,inactive
same,Potency,GB4,inactive
same,Potency,HB3,inactive
same,Potency,ICS,inactive
same,Potency,JCK,inactive
same,Potency,N140,inactive
same,Potency,P93_24,inactive
same,Potency,P94_40,inactive
same,Potency,PAD,inactive
same,Potency,PC15,inactive
same,Potency,PC26,inactive
same,Potency,PC49,inactive
same,Potency,SC27B,inactive
same,Potency,TAB109,inactive
same,Potency,TAB113,inactive
same,Potency,TAB165,inactive
same,Potency,W2,inactive
same,max response,CRL-7250,0.696%
same,outcome,CRL-7250,inactive
same,max response,HEK293,1.61% and 1.3%
same,max response,HaCat,-8.96%
CCN(CC)CCCC(C)Nc1c2ccc(Cl)cc2nc2ccc(OC)cc12 (centres undefined),Potency,CRL-7250,16.8 µM (active)
same,Potency,HEK293,7.5 µM (active) and 3.17 µM (active)
C[C@@H](O)[C@H](N)C(=O)O,max response,CRL-7250,-2.34%
same,outcome,HEK293,inactive
same,outcome,HaCat,inactive
O=C1O[C@H](CO)[C@@H](O)[C@H](O)[C@H]1O,outcome,CRL-7250,inactive
same,outcome,HEK293,inactive
same,outcome,HaCat,inactive
NS(=O)(=O)c1cc2c(cc1C(F)(F)F)NC(Cc1ccccc1)NS2(=O)=O (centres undefined),max response,CRL-7250,-4.39%
same,outcome,HEK293,inactive
same,outcome,HaCat,inactive
CC(C)(C)C(=O)C(Oc1ccc(Cl)cc1)n1ccnc1 (centres undefined),Potency,FAB9,inactive
same,Potency,GB4,13.5 µM (active)
same,Potency,ICS,12.6 µM (active)
same,Potency,JCK,inactive
same,Potency,N140,8.91 µM (active)
same,Potency,P93_24,5.01 µM (active)
same,Potency,P94_40,7.94 µM (active)
same,Potency,PAD,8.91 µM (active)
same,Potency,PC26,16.9 µM (active)
same,Potency,TAB109,10 µM (active)
same,Potency,TAB113,10 µM (active)
same,Potency,TAB165,7.08 µM (active)
same,Potency,W2,6.01 µM (active)
same,max response,CRL-7250,-7.22%
same,outcome,CRL-7250,inactive
same,outcome,HEK293,inactive
same,max response,HaCat,-9.75%
same,outcome,HaCat,inactive

# From PubChem BioAssay (NCATS)
